According to PMC7862700, “An all-to-all approach to the identification of sequence-specific readers for epigenetic DNA modifications on cytosine”:

Columns and labels:
Test in all cases: DAPPL (digital affinity profiling via proximity ligation, sequencing); 10 mM Tris-HCl pH 7.5, 50 mM NaCl, 1 mM DTT, 4% glycerol, room temperature, 30 min; GST-TFs on glutathione beads, 16-mer random dsDNA library, 0.1% formaldehyde crosslink after washing; high values mean tight binding
FLI1 = molecular target: T1, FLI1 (Homo sapiens, UniProt Q01543 1-452); settings: protein: recombinant; tags: N-terminal GST; dsDNA, one strand shown
T1 sequence: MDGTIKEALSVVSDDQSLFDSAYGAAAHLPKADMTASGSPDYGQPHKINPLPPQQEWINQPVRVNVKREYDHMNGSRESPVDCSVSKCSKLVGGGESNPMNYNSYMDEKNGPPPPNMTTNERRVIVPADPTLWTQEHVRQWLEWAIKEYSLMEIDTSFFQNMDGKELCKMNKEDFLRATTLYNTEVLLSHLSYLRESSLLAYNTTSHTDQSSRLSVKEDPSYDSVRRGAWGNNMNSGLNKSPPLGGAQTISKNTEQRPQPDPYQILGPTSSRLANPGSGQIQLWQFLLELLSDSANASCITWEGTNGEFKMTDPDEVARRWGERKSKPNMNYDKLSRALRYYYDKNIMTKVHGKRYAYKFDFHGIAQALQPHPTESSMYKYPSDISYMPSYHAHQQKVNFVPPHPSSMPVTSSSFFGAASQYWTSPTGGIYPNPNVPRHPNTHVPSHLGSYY
How it was run: (§1)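 In yeast, human transcription factors were expressed with a GST fusion, then pulled down on glutathione beads and given DNA barcodes. Pooled with a tag-only sample, they were exposed to 200 nmole of a 16-mer random double-stranded DNA library (Tris/NaCl/DTT/glycerol buffer, room temperature, 30 min), washed, crosslinked with 0.1% formaldehyde, proximity-ligated using BsaI/T4 ligase for 1 h at 37 °C, PCR-amplified and read on an Illumina NextSeq500. Each hexamer's frequency of reads for a factor, divided by the matching frequency for the tag-only sample, gives the binding signal.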

ELK1 = molecular target: T2, ELK1 (Homo sapiens, UniProt P19419 1-428); settings: protein: recombinant; tags: N-terminal GST; dsDNA, one strand shown
T2 sequence: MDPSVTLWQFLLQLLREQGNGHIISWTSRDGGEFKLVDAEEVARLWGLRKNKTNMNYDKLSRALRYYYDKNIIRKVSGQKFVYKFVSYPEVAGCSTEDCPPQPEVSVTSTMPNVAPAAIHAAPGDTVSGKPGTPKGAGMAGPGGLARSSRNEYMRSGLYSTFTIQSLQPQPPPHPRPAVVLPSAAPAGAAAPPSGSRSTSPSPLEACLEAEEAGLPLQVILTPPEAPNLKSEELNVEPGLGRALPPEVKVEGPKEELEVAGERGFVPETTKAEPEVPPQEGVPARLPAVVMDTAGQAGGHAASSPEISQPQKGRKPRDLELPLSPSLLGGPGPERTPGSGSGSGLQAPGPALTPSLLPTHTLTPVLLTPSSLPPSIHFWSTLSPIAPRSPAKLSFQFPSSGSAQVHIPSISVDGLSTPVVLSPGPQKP
How it was run: as §1

GABPA = molecular target: T3, GABPA (Homo sapiens, UniProt Q06546 1-454); settings: protein: recombinant; tags: N-terminal GST; dsDNA, one strand shown
T3 sequence: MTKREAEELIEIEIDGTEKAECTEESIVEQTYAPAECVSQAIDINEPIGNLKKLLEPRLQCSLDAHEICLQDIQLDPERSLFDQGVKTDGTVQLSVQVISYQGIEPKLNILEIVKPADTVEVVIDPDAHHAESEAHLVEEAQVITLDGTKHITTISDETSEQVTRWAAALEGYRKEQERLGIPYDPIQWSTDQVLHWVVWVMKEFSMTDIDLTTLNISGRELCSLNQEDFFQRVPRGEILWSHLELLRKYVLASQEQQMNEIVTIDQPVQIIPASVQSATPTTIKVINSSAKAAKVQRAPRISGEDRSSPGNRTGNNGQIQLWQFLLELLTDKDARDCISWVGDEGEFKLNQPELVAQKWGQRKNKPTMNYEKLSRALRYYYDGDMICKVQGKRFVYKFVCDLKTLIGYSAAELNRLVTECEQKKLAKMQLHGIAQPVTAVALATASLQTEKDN
How it was run: as §1

ERG = molecular target: T4, ERG (Homo sapiens, UniProt P11308 1-479); settings: protein: recombinant; tags: N-terminal GST; dsDNA, one strand shown
T4 sequence: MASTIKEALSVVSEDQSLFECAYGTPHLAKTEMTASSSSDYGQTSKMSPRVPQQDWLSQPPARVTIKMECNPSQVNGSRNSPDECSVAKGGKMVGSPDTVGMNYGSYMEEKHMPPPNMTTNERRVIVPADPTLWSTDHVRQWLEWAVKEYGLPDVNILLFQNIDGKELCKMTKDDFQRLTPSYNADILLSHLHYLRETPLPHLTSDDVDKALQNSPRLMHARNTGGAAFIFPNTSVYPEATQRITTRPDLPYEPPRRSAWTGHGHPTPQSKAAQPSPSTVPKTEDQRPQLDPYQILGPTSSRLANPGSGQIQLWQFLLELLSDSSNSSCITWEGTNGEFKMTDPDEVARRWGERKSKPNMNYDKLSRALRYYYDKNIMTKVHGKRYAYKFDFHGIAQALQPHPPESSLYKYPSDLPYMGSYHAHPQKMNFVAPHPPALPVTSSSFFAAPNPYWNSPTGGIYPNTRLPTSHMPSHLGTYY
How it was run: as §1

ELF1 = ELF1 (Homo sapiens, UniProt P32519 1-619); settings: protein: recombinant; tags: N-terminal GST; dsDNA, one strand shown
How it was run: as §1

EHF = molecular target: T5, EHF (Homo sapiens, UniProt Q9NZC4 1-300); settings: protein: recombinant; tags: N-terminal GST; dsDNA, one strand shown
T5 sequence: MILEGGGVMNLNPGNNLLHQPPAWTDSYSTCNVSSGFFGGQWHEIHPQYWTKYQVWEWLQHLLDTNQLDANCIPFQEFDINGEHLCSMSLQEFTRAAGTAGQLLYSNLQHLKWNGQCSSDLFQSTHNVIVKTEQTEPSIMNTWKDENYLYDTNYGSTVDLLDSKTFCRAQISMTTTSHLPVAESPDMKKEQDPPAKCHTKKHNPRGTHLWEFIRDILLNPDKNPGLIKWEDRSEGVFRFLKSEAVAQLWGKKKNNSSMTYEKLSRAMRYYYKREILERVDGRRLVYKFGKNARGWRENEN
How it was run: as §1

SPI1 = SPI1 (Homo sapiens, UniProt P17947 1-270); settings: protein: recombinant; tags: N-terminal GST; dsDNA, one strand shown
How it was run: as §1

SPIB = SPIB (Homo sapiens, UniProt Q01892 1-262); settings: protein: recombinant; tags: N-terminal GST; dsDNA, one strand shown
How it was run: as §1

ELK3 = molecular target: T6, ELK3 (Homo sapiens, UniProt P41970 1-407); settings: protein: recombinant; tags: N-terminal GST; dsDNA, one strand shown
T6 sequence: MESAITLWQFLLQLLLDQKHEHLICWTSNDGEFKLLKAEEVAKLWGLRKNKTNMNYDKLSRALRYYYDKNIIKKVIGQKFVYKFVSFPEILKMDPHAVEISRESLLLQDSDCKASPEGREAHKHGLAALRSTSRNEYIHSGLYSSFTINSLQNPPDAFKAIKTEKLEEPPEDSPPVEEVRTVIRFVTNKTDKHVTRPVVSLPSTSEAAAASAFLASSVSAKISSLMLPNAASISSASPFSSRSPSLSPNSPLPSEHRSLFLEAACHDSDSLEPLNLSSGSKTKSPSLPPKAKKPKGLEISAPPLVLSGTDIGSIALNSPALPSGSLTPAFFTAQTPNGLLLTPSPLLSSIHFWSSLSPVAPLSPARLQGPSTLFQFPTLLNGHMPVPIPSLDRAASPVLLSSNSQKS
How it was run: as §1

FEV = molecular target: T7, FEV (Homo sapiens, UniProt Q99581 1-238); settings: protein: recombinant; tags: N-terminal GST; dsDNA, one strand shown
T7 sequence: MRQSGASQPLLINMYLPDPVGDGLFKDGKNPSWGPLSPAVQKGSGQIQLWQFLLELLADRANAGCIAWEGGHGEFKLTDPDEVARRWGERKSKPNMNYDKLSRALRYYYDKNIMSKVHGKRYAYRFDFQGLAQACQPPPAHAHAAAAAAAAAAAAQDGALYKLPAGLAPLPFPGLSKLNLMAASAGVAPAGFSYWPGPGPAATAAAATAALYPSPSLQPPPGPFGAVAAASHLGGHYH
How it was run: as §1

ETV5 = ETV5 (Homo sapiens, UniProt P41161 1-510); settings: protein: recombinant; tags: N-terminal GST; dsDNA, one strand shown
How it was run: as §1

HSF1 = HSF1 (Homo sapiens, UniProt Q00613 1-529); settings: protein: recombinant; tags: N-terminal GST; chain copies: 3; dsDNA, one strand shown
How it was run: as §1

SPIC = molecular target: T8, SPIC (Homo sapiens, UniProt Q8N5J4 1-248); settings: protein: recombinant; tags: N-terminal GST; dsDNA, one strand shown
T8 sequence: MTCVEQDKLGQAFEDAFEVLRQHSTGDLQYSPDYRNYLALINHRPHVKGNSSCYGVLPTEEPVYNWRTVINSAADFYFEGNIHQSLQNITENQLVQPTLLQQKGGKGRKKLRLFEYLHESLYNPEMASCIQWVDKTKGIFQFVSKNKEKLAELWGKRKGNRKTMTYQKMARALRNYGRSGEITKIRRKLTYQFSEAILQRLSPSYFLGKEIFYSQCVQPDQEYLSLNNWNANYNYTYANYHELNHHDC
How it was run: as §1

ELF4 = ELF4 (Homo sapiens, UniProt Q99607 1-663); settings: protein: recombinant; tags: N-terminal GST; dsDNA, one strand shown
How it was run: as §1

ELK4 = molecular target: T9, ELK4 (Homo sapiens, UniProt P28324-2 1-405); settings: protein: recombinant; tags: N-terminal GST; dsDNA, one strand shown
T9 sequence: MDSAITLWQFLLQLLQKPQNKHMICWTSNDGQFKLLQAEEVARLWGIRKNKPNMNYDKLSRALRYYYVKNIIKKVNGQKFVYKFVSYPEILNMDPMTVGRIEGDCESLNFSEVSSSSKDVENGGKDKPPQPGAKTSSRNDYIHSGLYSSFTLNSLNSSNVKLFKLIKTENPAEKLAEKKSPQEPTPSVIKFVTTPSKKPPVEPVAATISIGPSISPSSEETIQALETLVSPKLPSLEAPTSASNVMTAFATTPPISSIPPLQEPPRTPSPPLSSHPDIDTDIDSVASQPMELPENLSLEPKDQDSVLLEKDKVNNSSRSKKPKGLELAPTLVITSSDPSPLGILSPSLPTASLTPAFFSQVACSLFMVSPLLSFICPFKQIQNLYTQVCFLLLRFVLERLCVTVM
How it was run: as §1

ETV2 = molecular target: T10, ETV2 (Homo sapiens, UniProt O00321 1-342); settings: protein: recombinant; tags: N-terminal GST; dsDNA, one strand shown
T10 sequence: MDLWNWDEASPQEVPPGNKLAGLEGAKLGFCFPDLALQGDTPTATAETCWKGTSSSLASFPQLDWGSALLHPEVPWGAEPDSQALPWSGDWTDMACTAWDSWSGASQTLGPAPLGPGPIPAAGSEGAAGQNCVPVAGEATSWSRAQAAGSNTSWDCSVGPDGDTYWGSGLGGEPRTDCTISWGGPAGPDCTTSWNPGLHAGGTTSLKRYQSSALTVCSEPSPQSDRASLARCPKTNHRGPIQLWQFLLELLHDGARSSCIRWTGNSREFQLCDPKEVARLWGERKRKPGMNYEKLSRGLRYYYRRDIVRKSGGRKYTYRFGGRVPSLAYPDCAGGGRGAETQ
How it was run: as §1

ELF3 = molecular target: T11, ELF3 (Homo sapiens, UniProt P78545 1-371); settings: protein: recombinant; tags: N-terminal GST; dsDNA, one strand shown
T11 sequence: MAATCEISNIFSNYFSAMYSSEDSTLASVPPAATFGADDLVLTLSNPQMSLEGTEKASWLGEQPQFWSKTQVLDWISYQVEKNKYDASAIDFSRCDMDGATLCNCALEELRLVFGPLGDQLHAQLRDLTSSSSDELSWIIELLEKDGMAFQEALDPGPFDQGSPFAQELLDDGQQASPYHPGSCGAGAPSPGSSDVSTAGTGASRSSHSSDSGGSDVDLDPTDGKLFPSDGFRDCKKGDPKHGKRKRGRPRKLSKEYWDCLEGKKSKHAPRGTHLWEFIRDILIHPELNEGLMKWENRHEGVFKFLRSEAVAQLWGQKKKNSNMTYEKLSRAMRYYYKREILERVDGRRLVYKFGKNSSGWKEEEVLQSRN
How it was run: as §1

ETV1 = ETV1 (Homo sapiens, UniProt P50549 1-477); settings: protein: recombinant; tags: N-terminal GST; dsDNA, one strand shown
How it was run: as §1

Chain of ETV5 (P41161 whole entry): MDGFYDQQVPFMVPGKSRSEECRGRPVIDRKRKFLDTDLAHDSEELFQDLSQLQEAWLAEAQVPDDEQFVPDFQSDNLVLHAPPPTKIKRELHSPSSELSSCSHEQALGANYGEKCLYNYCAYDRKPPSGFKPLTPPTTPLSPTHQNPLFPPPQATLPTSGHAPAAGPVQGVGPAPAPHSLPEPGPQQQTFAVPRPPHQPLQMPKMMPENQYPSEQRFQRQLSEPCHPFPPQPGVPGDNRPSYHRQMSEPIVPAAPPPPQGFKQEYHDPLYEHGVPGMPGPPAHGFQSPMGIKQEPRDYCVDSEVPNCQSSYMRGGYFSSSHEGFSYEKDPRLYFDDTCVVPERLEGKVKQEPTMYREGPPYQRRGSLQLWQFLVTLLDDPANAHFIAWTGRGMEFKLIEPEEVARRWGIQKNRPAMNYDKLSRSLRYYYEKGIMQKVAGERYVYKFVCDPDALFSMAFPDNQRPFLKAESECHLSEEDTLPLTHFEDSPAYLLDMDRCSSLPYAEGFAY
Chain of ELF4 (Q99607 whole entry): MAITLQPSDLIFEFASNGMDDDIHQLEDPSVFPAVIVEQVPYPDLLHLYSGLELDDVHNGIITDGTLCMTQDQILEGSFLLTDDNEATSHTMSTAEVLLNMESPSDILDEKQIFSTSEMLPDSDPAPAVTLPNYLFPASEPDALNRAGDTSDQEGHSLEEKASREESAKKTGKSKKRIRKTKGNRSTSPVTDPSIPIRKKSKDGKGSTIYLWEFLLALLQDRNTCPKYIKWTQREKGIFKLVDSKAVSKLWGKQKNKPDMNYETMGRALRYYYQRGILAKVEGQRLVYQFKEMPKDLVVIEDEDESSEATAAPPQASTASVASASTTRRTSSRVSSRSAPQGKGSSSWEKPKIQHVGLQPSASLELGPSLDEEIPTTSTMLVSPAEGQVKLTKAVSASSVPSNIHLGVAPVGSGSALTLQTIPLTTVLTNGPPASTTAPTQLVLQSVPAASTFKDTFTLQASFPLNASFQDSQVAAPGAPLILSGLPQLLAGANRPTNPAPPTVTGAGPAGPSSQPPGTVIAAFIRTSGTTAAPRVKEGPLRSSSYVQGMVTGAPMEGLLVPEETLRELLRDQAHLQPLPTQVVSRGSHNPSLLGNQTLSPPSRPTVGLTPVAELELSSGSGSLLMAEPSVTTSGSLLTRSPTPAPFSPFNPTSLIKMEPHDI
Chain of SPIB (Q01892 whole entry): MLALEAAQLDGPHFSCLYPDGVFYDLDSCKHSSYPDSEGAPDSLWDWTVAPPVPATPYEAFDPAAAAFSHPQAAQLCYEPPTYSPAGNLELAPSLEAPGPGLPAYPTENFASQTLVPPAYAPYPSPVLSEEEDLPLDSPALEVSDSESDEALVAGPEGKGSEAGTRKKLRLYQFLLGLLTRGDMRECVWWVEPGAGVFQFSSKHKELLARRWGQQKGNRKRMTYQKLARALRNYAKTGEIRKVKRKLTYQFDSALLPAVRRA
Chain of ETV1 (P50549 whole entry): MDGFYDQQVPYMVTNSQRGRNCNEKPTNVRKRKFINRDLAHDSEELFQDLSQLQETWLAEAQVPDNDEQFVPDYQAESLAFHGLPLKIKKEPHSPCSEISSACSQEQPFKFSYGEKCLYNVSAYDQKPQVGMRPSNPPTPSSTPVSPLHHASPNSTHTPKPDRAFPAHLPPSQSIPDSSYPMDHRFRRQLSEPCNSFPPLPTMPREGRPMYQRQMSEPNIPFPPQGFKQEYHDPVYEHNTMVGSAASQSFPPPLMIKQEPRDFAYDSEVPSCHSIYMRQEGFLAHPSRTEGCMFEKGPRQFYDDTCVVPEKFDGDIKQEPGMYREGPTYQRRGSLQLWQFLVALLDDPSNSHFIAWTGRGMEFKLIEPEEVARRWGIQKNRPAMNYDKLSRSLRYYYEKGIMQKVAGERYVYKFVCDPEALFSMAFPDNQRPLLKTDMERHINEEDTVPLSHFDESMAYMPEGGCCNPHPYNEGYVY
Chain of ELF1 (P32519 whole entry): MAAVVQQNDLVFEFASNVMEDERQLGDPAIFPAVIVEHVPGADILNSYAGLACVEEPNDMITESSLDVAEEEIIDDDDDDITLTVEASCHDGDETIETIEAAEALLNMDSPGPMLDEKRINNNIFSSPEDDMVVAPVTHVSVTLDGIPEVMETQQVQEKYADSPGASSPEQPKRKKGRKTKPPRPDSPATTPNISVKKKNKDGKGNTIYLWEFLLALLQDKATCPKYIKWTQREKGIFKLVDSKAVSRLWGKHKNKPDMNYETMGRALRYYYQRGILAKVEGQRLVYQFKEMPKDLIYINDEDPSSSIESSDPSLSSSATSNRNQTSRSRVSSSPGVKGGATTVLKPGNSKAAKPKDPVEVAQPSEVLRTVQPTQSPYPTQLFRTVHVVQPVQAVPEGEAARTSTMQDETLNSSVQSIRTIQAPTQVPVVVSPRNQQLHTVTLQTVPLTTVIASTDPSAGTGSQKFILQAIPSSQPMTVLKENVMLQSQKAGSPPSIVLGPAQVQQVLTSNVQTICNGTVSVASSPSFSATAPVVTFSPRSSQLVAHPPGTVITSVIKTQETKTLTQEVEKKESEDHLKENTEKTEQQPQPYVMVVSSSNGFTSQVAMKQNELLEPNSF
Chain of HSF1 (Q00613 whole entry): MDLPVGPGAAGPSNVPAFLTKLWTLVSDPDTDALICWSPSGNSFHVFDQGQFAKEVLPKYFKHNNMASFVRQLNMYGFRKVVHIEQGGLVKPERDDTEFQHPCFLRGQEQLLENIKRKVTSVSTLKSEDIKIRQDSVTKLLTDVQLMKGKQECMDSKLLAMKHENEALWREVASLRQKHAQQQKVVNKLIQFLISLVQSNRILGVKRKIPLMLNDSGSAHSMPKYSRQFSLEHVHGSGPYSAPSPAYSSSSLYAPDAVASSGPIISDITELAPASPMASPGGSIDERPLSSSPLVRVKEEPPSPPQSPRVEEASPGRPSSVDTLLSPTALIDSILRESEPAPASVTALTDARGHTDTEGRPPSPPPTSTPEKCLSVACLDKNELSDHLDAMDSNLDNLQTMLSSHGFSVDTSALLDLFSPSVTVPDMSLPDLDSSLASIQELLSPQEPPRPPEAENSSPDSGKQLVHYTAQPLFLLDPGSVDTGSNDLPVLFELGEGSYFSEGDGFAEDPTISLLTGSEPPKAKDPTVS

How did the binding signal (FLI1) turn out when CGATAC was run?
Its binding signal is 1.19 fold enrichment (6-mer frequency, TF over GST control).

And the binding signal (ELK1)?
The binding signal was 1.19 fold enrichment (6-mer frequency, TF over GST control).

What about the binding signal (GABPA) of the same sequence?
Its binding signal is 1.27 fold enrichment (6-mer frequency, TF over GST control).

And the binding signal (ERG)?
The binding signal was 1.18 fold enrichment (6-mer frequency, TF over GST control).

And the binding signal (ELF1)?
Its binding signal is 1.19 fold enrichment (6-mer frequency, TF over GST control).

What about the binding signal (EHF) of the same sequence?
The binding signal was 1.2 fold enrichment (6-mer frequency, TF over GST control).

And the binding signal (SPI1)?
Its binding signal is 1.15 fold enrichment (6-mer frequency, TF over GST control).

What about the binding signal (SPIB) of the same sequence?
The binding signal was 1.06 fold enrichment (6-mer frequency, TF over GST control).

And the binding signal (ELK3)?
Its binding signal is 1.14 fold enrichment (6-mer frequency, TF over GST control).

What about the binding signal (FEV) of the same sequence?
The binding signal was 1.14 fold enrichment (6-mer frequency, TF over GST control).

What about the binding signal (ETV5) of the same sequence?
Its binding signal is 1.13 fold enrichment (6-mer frequency, TF over GST control).

What about the binding signal (HSF1) of the same sequence?
Its binding signal is 1.01 fold enrichment (6-mer frequency, TF over GST control).

And the binding signal (SPIC)?
The binding signal was 1.34 fold enrichment (6-mer frequency, TF over GST control).

What about the binding signal (ELF4) of the same sequence?
Its binding signal is 1.25 fold enrichment (6-mer frequency, TF over GST control).

What about the binding signal (ELK4) of the same sequence?
Its binding signal is 1.15 fold enrichment (6-mer frequency, TF over GST control).

What about the binding signal (ETV2) of the same sequence?
Its binding signal is 1.18 fold enrichment (6-mer frequency, TF over GST control).

What about the binding signal (ELF3) of the same sequence?
The binding signal was 1.14 fold enrichment (6-mer frequency, TF over GST control).

And the binding signal (ETV1)?
Its binding signal is 1.13 fold enrichment (6-mer frequency, TF over GST control).
